# Reference: PubChem BioAssay (EPA / NIEHS)
# Records with an inconclusive call do not appear. Activity calls are given as the source filed them. How the source made its calls, unless noted: active means hit-call score of the fitted dose curve at least 0.9, where 1 is the maximum; inconclusive means response in the unintended direction; inactive means score below 0.9.
# What was measured:
# [1] = test system: SERPINA7 (gene 6906); assay: CCTE_GLTED_hTBG: CCTE's human Thyroxine-binding Globulin (TBG) Inhibition Assay, Great Lakes Toxicology and Ecology Division (GLTED) Lab (AID 2284343);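 further: active chemicals lower fluorescence versus DMSO baseline by displacing probe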
# Method in brief: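 hTBG + test chem, 2 h; ANSA probe displacement; fluorescence readout ex380/em475; DMSO = neg ctrl/baseline; cell-free.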
# [2] = IUF_NPC1_cytotoxicity_72hr: Cytotoxicity Assessment at 72 hours in the Leibniz Research Institute for Environmental Medicine (IUF) Neural Progenitor Cell Proliferation Assay (NPC1) (AID 2284332);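 further: rising LDH signal means more cytotoxicity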
# Method in brief: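 Spheres of primary human neural progenitors are plated one per well on day 0 in growth-factor medium and dosed at once. After three days at 37C, supernatant LDH is measured fluorimetrically via resazurin reduction.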
# [3] = CCTE_Mundy_HCI_iCellGluta_NOG_NeuronCount: CCTE's Neurite Outgrowth Assay in iCellGluta cells for Neuron Count, Mundy Lab (AID 2284340);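 further: cells fixed about 48 h after compound addition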
# Method in brief: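 Neuron count read by automated high-content imaging of Hoechst 33342 and betaIII-tubulin/Alexa Fluor-488 labelling in human iPSC glutamatergic neurons. Activity fitted relative to DMSO.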
# [4] = CCTE_Mundy_HCI_iCellGluta_NOG_NeuriteCount: CCTE's Neurite Outgrowth Assay in iCellGluta cells for Neurite Count, Mundy Lab (AID 2284342);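 further: chemical exposure about 48 hours starting 2 hours after plating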
# [5] = test system: IYD (gene 389434); assay: CCTE_GLTED_hIYD: CCTE's human Iodotyrosine Deiodinase (xIYD) Inhibition Assay, Great Lakes Toxicology and Ecology Division (GLTED) Lab (AID 2284317);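 further: cell-free human IYD enzyme made in baculovirus insect cells; iodide freed from monoiodotyrosine measured by cerium arsenite color change at 420 nm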
# Method in brief: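 Absorbance change at 420 nm from the iodide-catalysed cerium-arsenic reaction reports free iodide released by human IYD from monoiodotyrosine. Enzyme, substrate and chemical are incubated 3 h; loss of signal is fitted relative to DMSO baseline.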
# [6] = CCTE_Mundy_HCI_iCellGluta_NOG_NeuriteLength: CCTE's Neurite Outgrowth Assay in iCellGluta cells for Neurite Length, Mundy Lab (AID 2284318)
# Method in brief: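 Automated high-content imaging of betaIII-tubulin (Alexa Fluor-488) and Hoechst-stained cells gave neurite length, normalized to the DMSO baseline.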
# [7] = VALA_MIGHUV2_WoundArea: VALA Sciences human Umbilical Vein Endothelial Cell Migration (MIGHUV) Assay, Area of Scratch Wound after Recovery (AID 2284316)
# Method in brief: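 HUVEC seeded at 9000 cells/well, scratched after 24 h; test chemical added within 30 min, 6-point concentration response in triplicate (0.1% DMSO vehicle). After 24 h wound recovery, cells fixed and Hoechst-stained nuclei in wound area imaged; Cytochalasin D reference control.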
# [8] = VALA_MIGHUV1_ScratchOnly_WoundArea: VALA Sciences human Umbilical Vein Endothelial Cell Migration (MIGHUV) Assay, Area of Scratch Wound Inhibited Recovery (AID 2284336)
# Method in brief: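 HUVEC monolayers (9000 cells/well) were scratched after 24 h, dosed within 30 min (six concentrations, triplicate, 0.1% DMSO), allowed 24 h recovery, then fixed. Hoechst-stained nuclei in the wound imaged; cytochalasin D as reference.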
# [9] = VALA_TUBHUV_Agonist_TubuleLength: VALA Sciences human Umbilical Vein Endothelial Tubule Formation (TUBHUV) Agonism Assay (AID 2284337)
# Method in brief: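 HUVEC co-cultured with fibroblasts (1:3) 3 days in 10 ng/ml VEGF, then 3 days with compound plus VEGF; 0.1 % DMSO neutral control. Fixed, nuclear and CD31 stained; tubule length by fluorescence imaging.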
# [10] = VALA_TUBIPS_Agonist_CellCount: Viability Assessment in the VALA Sciences human iPS-derived Endothelial Tubule Formation (TUBIPS) Agonism Assay (AID 2284338)
# [11] = CCTE_Deisenroth_H295R-HTRF_384WELL_ESTRADIOL: CCTE's H295R-HTRF Assay Evaluation of Estradiol Concentration, Deisenroth Lab (AID 2284361; active means hit-call score of the fitted dose curve at least 0.9, where 1 is the maximum; inactive means score below 0.9); settings: actives raise or lower the signal
# Method in brief: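 H295R cells exposed 48 h to chemicals at 0.001 - 100 uM final (nine points, triplicate); estradiol in conditioned medium measured by HTRF immunoassay, fitted bidirectionally versus DMSO. Viability by CellTiter-Glo on same plates.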
# [12] = CCTE_Deisenroth_H295R-HTRF_384WELL_TESTOSTERONE: CCTE's H295R-HTRF Assay Evaluation of Testosterone Concentration, Deisenroth Lab (AID 2284373; active means hit-call score of the fitted dose curve at least 0.9, where 1 is the maximum; inactive means score below 0.9); settings: actives raise or lower the signal
# Method in brief: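 H295R cells were acclimated 24 h, then exposed 48 h to nine concentrations (0.001–100 uM final) in technical triplicate, n=5. Testosterone in conditioned medium was measured by HTRF (em 620/665 nm). Fitting was bidirectional versus DMSO; CellTiter-Glo viability ran on the same plates.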
# [13] = CCTE_Deisenroth_H295R-HTRF_384WELL_CTOX: Cytotoxicity Assessment in CCTE's H295R-HTRF Assay, Deisenroth Lab (AID 2284380)
# Method in brief: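 H295R adrenocortical carcinoma cells plated 24 h, then exposed 48 h to nine-point series 0.001–100 uM final, triplicate, n=5. ATP measured by CellTiter-Glo 2.0 luminescence on same plates after medium collection; loss versus DMSO.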
# [14] = CCTE_Deisenroth_5AR_NBTE_donor: CCTE's 5alpha-reductase NanoBRET Target Engagement Assay […], Deisenroth Lab (AID 2284319; active means hit-call score of the fitted dose curve at least 0.9, where 1 is the maximum; inactive means score below 0.9); settings: actives raise or lower the signal
# Method in brief: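 HEK293T cells were reverse transfected with an SRD5A2-NanoLuc vector for 20 h, exposed to test chemical (8 points, 10 nM - 29.9 uM) for 3 h, then testosterone tracer for 2 h more. Donor luminescence (460 nm) was read; bidirectional fit versus DMSO.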
# [15] = CCTE_Deisenroth_5AR_NBTE_acceptor: CCTE's 5alpha-reductase NanoBRET Target Engagement Assay - Autofluorescence Screen, Deisenroth Lab (AID 2284321; active means hit-call score of the fitted dose curve at least 0.9, where 1 is the maximum; inactive means score below 0.9;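 further: compound fluorescence in the acceptor channel under 460 nm excitation flags autofluorescence artifacts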); settings: actives raise or lower the signal
# Method in brief: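 Autofluorescence counter-screen: chemicals at an assumed nominal 100 uM in DMSO were scanned in three independent runs with 460 nm excitation. Gain or loss of acceptor signal was fitted bidirectionally against DMSO.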
# [16] = test system: SRD5A2 (gene 6716); assay: CCTE_Deisenroth_5AR_NBTE_ratio: CCTE's 5alpha-reductase NanoBRET Target Engagement Assay - Ratio, Deisenroth Lab (AID 2284322; active means hit-call score of the fitted dose curve at least 0.9, where 1 is the maximum; inactive means score below 0.9); settings: actives raise or lower the signal
# Method in brief: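 HEK293T transiently expressing SRD5A2-NanoLuc; cells exposed to chemical (8-point, 10 nM - 29.9 uM) for 5 h total, testosterone tracer added for final 2 h. NanoBRET acceptor/donor ratio (650/460 nm), bidirectional fit vs DMSO.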
smiles,measurement,setting,value
FC(F)C(F)(F)OCC(Cn1cncn1)c1ccc(Cl)cc1Cl (stereo not given),AC50,[1],10.1 µM (active)
COP(=O)(NC(C)=O)SC (stereo not given),outcome,[2],inactive
same,outcome,[3],inactive
same,outcome,[4],inactive
CC(C)[C@H](C(=O)O[C@H](C#N)c1cccc(Oc2ccccc2)c1)c1ccc(Cl)cc1,outcome,[5],inactive
CCCSP(=O)(OCC)SCCC,outcome,[6],inactive
same,outcome,[2],inactive
same,outcome,[3],inactive
same,outcome,[4],inactive
CCOP(=S)(OCC)Oc1cc(C)nc(C(C)C)n1,outcome,[2],inactive
S=C1NCCN1,outcome,[7],inactive
same,outcome,[6],inactive
same,outcome,[2],inactive
same,outcome,[8],inactive
same,outcome,[9],inactive
same,outcome,[10],inactive
same,outcome,[3],inactive
same,outcome,[4],inactive
CCCCOC(=O)c1ccccc1C(=O)O,AC50,[11],54.9 µM (active)
same,outcome,[12],inactive
same,outcome,[13],inactive
CCCOCC(=Nc1ccc(Cl)cc1C(F)(F)F)n1ccnc1,outcome,[5],inactive
same,AC50,[11],0.27 µM (active)
same,AC50,[12],0.414 µM (active)
same,outcome,[13],inactive
COP(=O)(OC)OC(Br)C(Cl)(Cl)Br (stereo not given),AC50,[6],13.5 µM (active)
same,outcome,[14],inactive
same,outcome,[15],inactive
same,outcome,[16],inactive
same,outcome,[2],inactive
same,AC50,[3],21.7 µM (active)
same,AC50,[4],16.4 µM (active)
N#CSCSC#N,outcome,[14],inactive
same,outcome,[15],inactive
same,AC50,[16],19.5 µM (active)
